PINK1 modulator = changes PINK1 expression; actives 0.2% (n = 410,000); AID 624263; PINK1 immunofluorescence, high-content cytometry, 24 h; Potency, µM (top dose mostly 76.6 µM), for the others: at the top dose activation (PINK1 increase), actives largely listed as activators; active = well fitted activation curve with a large enough effect; inconclusive = small, poorly fitted or top-dose-only effect; cell line not stated here; also: % of control where 0% means no effect; nearly all actives have a fitted effect of over 65% in size
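Decision-based qHTS: stable cells, 24 h exposure to five compound concentrations, CCCP as control. Fixed cells stained for PINK1 plus nuclear, mitochondrial and cell markers, cytometer read.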
KB-V1 cytotox = KB-V1 MDR subline cytotoxicity. Potency, µM (titrated, usually from 46.1 µM), most hits filed as cytotoxic. AID 1347076. actives 3.4% (n = 400,000). KB-V1 MDR cells viability, CellTiter-Glo, 72 h; also: % is scaled to controls: 0 for no effect and ±100 for the full control effect; nearly all actives have a fitted effect of over 60% in size
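KB-V1 cells (P-gp-expressing MDR subline of KB-3-1) in phenol-red-free DMEM with 10% FBS were exposed to library compounds over a concentration series for 72 h at 37 degrees C. Viability read by CellTiter-Glo luminescence; concentration-effect curves fitted after normalization.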
ALOX12 inh = blocks human arachidonate 12S-lipoxygenase. purified 12hLO, xylenol orange hydroperoxide absorbance. Potency, µM (series often up to 108 µM), for inactives: at the top dose activity change, negative = inhibition, actives largely listed as inhibitors. actives 1.1% (n = 580,000). AID 1671190; also: % is scaled to controls: 0 for no effect and ±100 for the full control effect
Target sequence (P18054 whole entry, looked up): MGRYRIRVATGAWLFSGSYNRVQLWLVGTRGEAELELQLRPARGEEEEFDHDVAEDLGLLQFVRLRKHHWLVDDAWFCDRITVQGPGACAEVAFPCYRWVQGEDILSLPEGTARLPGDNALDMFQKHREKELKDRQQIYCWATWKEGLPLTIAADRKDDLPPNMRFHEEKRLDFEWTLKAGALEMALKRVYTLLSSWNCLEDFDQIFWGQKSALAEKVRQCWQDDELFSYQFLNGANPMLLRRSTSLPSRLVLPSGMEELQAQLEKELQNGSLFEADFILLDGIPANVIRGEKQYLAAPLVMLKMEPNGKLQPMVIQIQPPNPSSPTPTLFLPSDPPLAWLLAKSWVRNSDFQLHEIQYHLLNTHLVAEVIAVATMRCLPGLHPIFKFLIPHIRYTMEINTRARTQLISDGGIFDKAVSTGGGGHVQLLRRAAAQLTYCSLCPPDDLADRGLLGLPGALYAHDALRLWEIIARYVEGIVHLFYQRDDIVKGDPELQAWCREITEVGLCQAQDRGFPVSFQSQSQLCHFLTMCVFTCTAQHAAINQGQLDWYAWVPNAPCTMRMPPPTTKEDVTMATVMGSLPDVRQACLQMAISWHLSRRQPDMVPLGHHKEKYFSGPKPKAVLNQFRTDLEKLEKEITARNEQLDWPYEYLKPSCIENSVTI
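Purified human 12hLO at 150 nM in 25 mM Hepes, 0.01% Triton X-100, pH 7.0, preincubated 15 min at room temperature with compound. Reaction started with 40 uM arachidonic acid, 30 min at room temperature. Hydroperoxide measured by Fe-xylenol orange, 573/405 nm absorbance ratio.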
KB-3-1 tox = kills parental KB-3-1 adenocarcinoma cells; KB-3-1 viability, CellTiter-Glo ATP luminescence, 72 h; Potency, µM (highest dose often 46.1 µM), usual class: cytotoxic; actives 1.4% (n = 400,000); AID 1347075; also: % is scaled to controls: 0 for no effect and ±100 for the full control effect; nearly all actives have a fitted effect of over 60% in size
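72 h, 37 °C compound treatment of KB-3-1 parental cells; CellTiter-Glo added, 10 min, luminescence read. Data corrected against DMSO-only plates and normalized before curve fitting.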
MCF10A rerep = inducers of DNA re-replication in MCF 10A breast cells; MCF 10A DNA re-replication, Hoechst nuclear intensity, 48 h; Potency, µM (top dose mostly 46.1 µM), for the others: at the highest dose activity, positive = re-replication, hits mostly activators; actives 2.9% (n = 350,000); AID 624296; also: % of control where 0% means no effect; nearly all actives have a fitted effect of over 50% in size
SW480 rereplic = induces DNA re-replication in SW480 colon adenocarcinoma cells | SW480 DNA re-replication, Hoechst DNA content imaging, 48 h | Potency, µM (top dose mostly 46.1 µM), for inactives: at the top dose re-replication activation, actives largely listed as activators | actives 1.8% (n = 340,000) | AID 624297; also: % of control where 0% means no effect; nearly all actives have a fitted effect of over 55% in size
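First, 250 cells per well were seeded. Next, compound or vehicle (23 nL) was pinned in, plates sat 48 hr at 37 C. Finally Hoechst was added for 40 min before fluorescence scanning.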
* = called active by the depositor; i = inactive; ? = inconclusive; . = not tested or not shown; [ ] = dose if it differs, or a comment. The list is not random: actives were taken first. Their share in the collection is about 5.8%. Unless noted, calls follow the shape of the dose curve; as a rule, active = well fitted curve in the direction sought with a large enough effect; inconclusive = small, poorly fitted or top-dose-only effect, or another doubt; inactive = no such curve, though single readings can be large; an effect the other way counts as inactive or inconclusive. Potency is read from the fitted curve at half-maximal effect.

SMILES	PINK1 modulator	KB-V1 cytotox	ALOX12 inh	KB-3-1 tox	MCF10A rerep	SW480 rereplic
Cc1cccc(N=Cc2c(O)n(-c3ccccc3C)c(=O)[nH]c2=O)c1	16.2%[38.3 µM]	i	-23.6%	i	?	-2.7%
CCC(=Nc1ccc(OC)cc1OC)c1c(O)[nH]c(=O)[nH]c1=O	-0.5%	10.3µM*	0.0%	?	?	-9.4%
COc1ccc(-c2nc(CN3C(=O)CN=C(c4ccccc4)c4ccccc43)c(C)o2)cc1	-0.2%	?	-15.4%	14.6µM*	.	.
CCCCCCn1c(=O)c(C(=O)Nc2cnccn2)c(O)c2ccccc21	6.5%	1.3µM*	10.8%	2.06µM*	?	-4.6%
Cc1nc(-c2ccc(N(C)C)cc2)cc([C@H]2CN3CC[C@H]2C[C@@H]3CNCc2cccc(C#N)c2)n1	.	.	46.5%	.	.	.
COC(=O)[C@]12OC[C@]34C([C@@H](O)[C@@H]1O)[C@]1(C)CC(=O)C(O)=C(C)[C@@H]1C[C@H]3OC(=O)[C@H](O)[C@@H]24 (some centres not stated)	1.5%	i	0.9%	?	14.6µM*	-63.9%
COc1ccc(CNC[C@H]2C[C@@H]3CCN2C[C@@H]3c2cc(C3CCCCC3)nn2C)cc1	.	.	42.3%[176 µM]	.	.	.
c1ccc(-c2cc(-c3ccccc3)[n+](-c3ccccc3)c(-c3ccccc3)c2)cc1	?	i	0.5%	4.61µM*	20.6%	-4.3%
O=C(CCl)c1ccc(Oc2ccc(C(=O)CCl)cc2)cc1	.	.	.	.	26.6µM*	17.7%
CCCCc1c(C)nc(N2CCN(C)CC2)[nH]c1=O	.	.	28.3%	.	.	.
COc1cccc(N2C(=O)NC(=O)/C(=C/c3ccc4c5c(cccc35)CC4)C2=O)c1	.	.	39.8µM*	.	.	.
N[C@@H](Cc1ccc(N(CCCl)CCCl)cc1)C(=O)O	-0.6%	i	?	i	?	?
O=c1[nH]c2ccccc2n1C1CCN(C(CCc2ccccc2)c2nnnn2C2CCCC2)CC1 (configuration not stated)	-1.1%	3.26µM*	-24.9%	?	.	.
CN(C)C(=O)[C@H]1CN2CCC1C[C@@H]2Cn1cc(-c2cccc(O)c2)nn1 (some centres not stated)	.	.	2.1%[176 µM]	.	.	.
Cc1[nH]c2c(C(C)C)cccc2c1CCN	.	.	-58.9%	.	.	.
CC(=O)OC1CC(OC2C(O)CC(OC3C(O)CC(OC4CCC5(C)C(CCC6C5CCC5(C)C(C7=CC(=O)OC7)C(O)CC65O)C4)OC3C)OC2C)OC(C)C1OC1OC(CO)C(O)C(O)C1O (configuration not stated)	-5.3%	?	13.8%	1.16µM*	?	1.16µM*
O=[N+]([O-])c1ccc(N2CCCC2)cc1N/N=C1\CN2CCC1CC2	-2.0%	20.6µM*	-28.9%	i	1.4%	23.1µM*
Nc1ccc2nonc2c1[N+](=O)[O-]	3.0%	i	-21.6%	i	-10.3%	-30.9%
Cc1ccccc1-n1c(O)c(/C=C2/C(c3ccccc3)=Nc3ccccc32)c(=O)[nH]c1=O	1.6%	1.46µM*	-22.6%	2.06µM*	5.17µM*	.
CCCCn1c(=O)c(C(=O)NCc2ccc(Cl)cc2)c(O)c2ccccc21	?	i	0.0%	i	?	?
CCCCCn1c(=O)c(C(=O)Nc2ccccn2)c(O)c2ccccc21	1.8%	6.51µM*	229.0%	i	-4.1%	2.9%
COc1ccc(-c2c(C(F)(F)F)oc3cc(OC(=O)N(C)C)ccc3c2=O)cc1	.	.	-18.2%	.	.	.
CCCCn1c(C)c(C(=O)OCC)c2cc(OC)ccc21	.	.	7.9%	.	.	.
COc1ccc(-c2cccc3c2CCNC3)cc1OC	.	.	30.4%	.	.	.
CCC(CC)c1cc([C@H]2CN3CC[C@H]2C[C@@H]3CNC(=O)COc2ccccc2)nc(-c2ccncc2)n1	.	.	0.5%	.	.	.
SMILES	PINK1 modulator	KB-V1 cytotox	ALOX12 inh	KB-3-1 tox	MCF10A rerep	SW480 rereplic
COc1ccc(CN2CCN(C(=O)Cc3ccccc3)CC2)cc1Br	0.6%	i	0.631µM*	i	13.6%	?
CCC(C)NC(=O)c1c(N)n(CC2CCCO2)c2nc3ccccc3nc12 (configuration not stated)	4.6%	?	?	i	?	18.4µM*
COCCN1CCC(N2CCN(C(=O)Cc3ccc(F)cc3)CC2)C1=O (configuration not stated)	.	.	-1.7%	.	.	.
C=CCn1c(O)c(C(CC)=Nc2cc(OC)ccc2OC)c(=O)[nH]c1=O	0.4%[38.3 µM]	?	-27.3%	i	20.0%	-22.5%
COc1cc2c(cc1OCc1ccccc1)N(C(=O)CC1CC1)CC21CCN(C)CC1	.	.	3.7%[176 µM]	.	.	.
CCCCCCn1c(=O)c(C(=O)Nc2c(C)n(C)n(-c3ccccc3)c2=O)c(O)c2ccccc21	0.4%	1.64µM*	8.4%	?	-9.2%	-7.8%
Nc1c(C(=O)NCCN2CCOCC2)c2nc3ccccc3nc2n1Cc1ccco1	-1.6%	i	0.0%	i	6.51µM*	8.2µM*
COc1ccc(C[C@@H]2c3cc(O)c(OC)cc3CCN2C)cc1O	0.0%	i	7.9%	i	0.9%	-1.9%
NCCc1cccs1	.	.	79.1%	.	.	.
O=C1NC(=O)C(=Cc2ccc(SC3CCCCC3)o2)C(=O)N1	-1.9%	i	22.4µM*	i	20.6µM*	?
Cc1cccc(C)c1-n1nnnc1C(c1ccccc1OC(F)(F)F)N1CCC(n2c(=O)[nH]c3ccccc32)CC1 (configuration not stated)	2.0%	i	1.4%	23.1µM*	.	.
CCC(CO)(C(=O)OC1C[N+]2(C)CCC1CC2)c1ccccc1 (configuration not stated)	0.2%	i	44.7µM*	i	-3.8%	-18.4%
Cc1ccccc1-n1c(O)c(C=Nc2ccc(N(C)C)cc2)c(=O)[nH]c1=O	-2.6%	2.31µM*	-4.1%	i	15.1%	?
CCCCCCn1c(=O)c(C(=O)Nc2ncccc2O)c(O)c2ccccc21	4.2%	?	11.8%	7.31µM*	-7.3%	-2.6%
COc1cc(/C=N/NP(=S)(c2ccccc2)c2ccccc2)ccc1O	-0.3%	i	0.0%	i	11.2µM*	-1.3%
Cc1cc2c(C(F)(F)F)cc(=O)oc2c2c1NCCC2	.	i	15.4%	i	0.6%	?
O=C1/C(=C/c2ccccc2)C[C@@]2(O)[C@H]3Cc4ccc(O)c5c4[C@@]2(CCN3CC2CC2)C1O5 (some centres not stated)	0.6%	7.31µM*	.	?	4.61µM*	?
CCCCn1c(N)c(C(=O)NCCN2CCOCC2)c2nc3ccccc3nc21	4.3%	i	-19.0%	i	20.6µM*	18.4µM*
C=CC[N+](CC#CCO)(CCCC)CCCC	.	.	22.1%	.	.	.
